Records with an inconclusive call do not appear. Unmarked numbers belong to inactive results. Active and inactive are the calls of the source. The call rests on the fitted dose curve; in most records, active means well fitted inhibition curve with a large enough effect; inconclusive means small, poorly fitted or top-dose-only effect, or effect the other way; inactive means flat fitted curve, though single readings scatter.

Data on 40 compounds can be found in PubChem BioAssay (NCATS).
On the % scale 0 is the no-effect control and ±100 the full control effect; potency means the concentration at half of the fitted maximal effect.

Sequence of ATPase family AAA domain-containing protein 5 (Homo sapiens) (Q96QE3 whole entry, looked up, the tested form may be a part): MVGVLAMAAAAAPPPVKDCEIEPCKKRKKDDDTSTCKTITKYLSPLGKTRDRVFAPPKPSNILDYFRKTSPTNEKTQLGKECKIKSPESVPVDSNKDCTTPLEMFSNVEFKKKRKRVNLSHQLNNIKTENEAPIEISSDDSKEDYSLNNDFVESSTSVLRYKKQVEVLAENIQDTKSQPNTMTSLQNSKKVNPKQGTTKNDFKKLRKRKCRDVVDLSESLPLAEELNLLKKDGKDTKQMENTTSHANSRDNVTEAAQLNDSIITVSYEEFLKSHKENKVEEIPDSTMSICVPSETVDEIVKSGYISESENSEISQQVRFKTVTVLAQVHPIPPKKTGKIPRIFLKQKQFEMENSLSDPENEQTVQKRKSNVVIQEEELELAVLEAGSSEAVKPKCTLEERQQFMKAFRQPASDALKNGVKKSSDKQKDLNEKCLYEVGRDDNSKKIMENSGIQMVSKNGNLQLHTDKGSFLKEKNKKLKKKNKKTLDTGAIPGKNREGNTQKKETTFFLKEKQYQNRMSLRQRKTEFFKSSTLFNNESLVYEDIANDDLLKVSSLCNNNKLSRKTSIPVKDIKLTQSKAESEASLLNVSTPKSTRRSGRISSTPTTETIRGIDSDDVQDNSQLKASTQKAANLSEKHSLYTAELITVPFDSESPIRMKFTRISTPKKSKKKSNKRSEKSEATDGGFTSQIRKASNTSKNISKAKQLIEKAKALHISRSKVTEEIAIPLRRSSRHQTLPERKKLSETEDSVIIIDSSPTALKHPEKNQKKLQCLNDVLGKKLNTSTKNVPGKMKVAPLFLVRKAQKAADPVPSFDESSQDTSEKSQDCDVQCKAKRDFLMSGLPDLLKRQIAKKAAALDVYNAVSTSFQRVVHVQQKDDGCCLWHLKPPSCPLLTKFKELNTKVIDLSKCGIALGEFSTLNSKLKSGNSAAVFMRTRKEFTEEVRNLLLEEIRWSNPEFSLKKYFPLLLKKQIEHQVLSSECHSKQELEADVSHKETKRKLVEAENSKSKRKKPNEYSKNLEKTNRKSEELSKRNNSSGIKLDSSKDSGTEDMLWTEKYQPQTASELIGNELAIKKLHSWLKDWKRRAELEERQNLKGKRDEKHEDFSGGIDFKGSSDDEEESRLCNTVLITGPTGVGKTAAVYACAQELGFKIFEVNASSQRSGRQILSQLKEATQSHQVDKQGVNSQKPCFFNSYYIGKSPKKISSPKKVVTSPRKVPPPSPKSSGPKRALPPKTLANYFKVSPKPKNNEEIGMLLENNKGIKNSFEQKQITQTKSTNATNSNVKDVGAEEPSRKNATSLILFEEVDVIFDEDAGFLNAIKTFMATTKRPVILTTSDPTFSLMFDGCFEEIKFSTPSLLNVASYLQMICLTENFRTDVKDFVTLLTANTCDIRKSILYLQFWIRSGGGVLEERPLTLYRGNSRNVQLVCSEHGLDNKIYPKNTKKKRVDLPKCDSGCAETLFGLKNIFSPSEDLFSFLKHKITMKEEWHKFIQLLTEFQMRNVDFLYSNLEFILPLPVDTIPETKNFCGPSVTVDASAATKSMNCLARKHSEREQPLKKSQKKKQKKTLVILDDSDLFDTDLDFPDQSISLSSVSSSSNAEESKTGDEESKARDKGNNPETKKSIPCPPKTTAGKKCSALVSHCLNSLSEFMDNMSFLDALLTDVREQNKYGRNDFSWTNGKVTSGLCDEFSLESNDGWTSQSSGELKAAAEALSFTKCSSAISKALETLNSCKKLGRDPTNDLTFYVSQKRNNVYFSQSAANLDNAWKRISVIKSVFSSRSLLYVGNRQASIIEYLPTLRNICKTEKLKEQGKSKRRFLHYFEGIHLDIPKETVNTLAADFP

The experiment addresses ATPase family AAA domain-containing protein 5 (Homo sapiens) (UniProt Q96QE3). Description: Validation screen for small molecules that inhibit ELG1-dependent DNA repair in human embryonic kidney (HEK293T) cells expressing luciferase-tagged ELG1 (AID 493107). Further: nearly all actives have a fitted effect of over 70% in size.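 On activity change, negative = decrease: inhibitors lower the ELG1-luciferase luminescence signal.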 The following applies: HEK293T ELG1-luciferase level, luminescence, 5-fluorouridine co-treatment, 16 h; series mostly up to 46.1 µM; activity change, negative = decrease: at the top concentration. An excerpt: NIH Molecular Libraries Probe Production Network [MLPCN]
NIH Chemical Genomics Center [NCGC]
Assay Provider: Kyungjae Myung, NHGRI, NIH
Keywords: MLPCN, qHTS, NCGC, genotoxicity, cancer
Cancer cells divide rapidly compared to normal cells in the body. During cell division, cancer cells need to duplicate their genome by DNA replication. The failure of genome duplication leads to cancer cells' death. Therefore, inhibitors of DNA replication could specifically kill cancer cells. Based on this concept, many chemotherapeutic agents were developed and have been used to treat cancer patients. However, there are a limited number of agents available in the clinical setting, and some of those that do exist have low efficacy and severe side effects. Therefore, if we can find the compounds that effectively block DNA replication either by directly damaging DNA or by inhibiting other cellular mechanisms, the options for cancer treatment will be broadened. With this in mind, we developed a quantitative high-throughput ELG1-luciferase reporter gene assay. Small molecules that specifically block ELG1 function in response to DNA damage can be identified by monitoring the suppression of luciferase activity. Since ELG1 defines a pathway for repairing DNA damage, agents blocking ELG1 function can be used to sensitize cancer cells to chemotherapeutic agents whose mechanism of action involves the induction of DNA damage.
For genotoxicity screening, 2,000 cells in 4 uL/well were dispensed into white, solid-bottom 1536-well plates using a solenoid-based dispenser. Following transfer of 1 uL 5-Fluorouridine and 23 nL compound or DMSO vehicle by a pin tool, the plates were incubated 16 hr at 37 °C and 5% CO2. 5 ul ONE-Glo (Promega) was then added to each plate and following a 30 min incubation at room temperature, luciferase activity was quantified on a ViewLux CCD-based plate reader.
Turning to `Nc1ccc(CCNc2ncnc3c2ncn3C2OC(CO)C(O)C2O)cc1` (stereo not given), the “activity change, negative = decrease” value is 25.7%.

On to `CC#CCOC(=O)c1c(C)nc2sc3c(c2c1N)CCC(O)C3` (stereo not given), for which the “activity change, negative = decrease” value is -11.3%.

As for `Nc1ccc2c3c(cccc13)C(=O)NC2=O`, the “activity change, negative = decrease” value was 14.4%.

Regarding `N=C(N)c1ccccc1`, the “activity change, negative = decrease” value is 11.6%.

With `N#C/C(=C\c1ccc(O)c(O)c1)C(=O)NCCc1ccccc1`, the “activity change, negative = decrease” value is -3.16%.

With `CNCCc1cnc(CCC(c2ccccc2)c2ccccc2)[nH]1`, the “activity change, negative = decrease” value is -17.3%.

For `Cc1nc2n(c(=O)c1CCN1CCC(c3noc4cc(F)ccc34)CC1)CCCC2O` (stereo not given), the “activity change, negative = decrease” value is 12.4%.

Take `NC1(C(=O)O)CCc2cc(C(=O)O)ccc21` (stereo not given): the “activity change, negative = decrease” value is -1.44%.

In the case of `Nc1ncnc2c1ncn2C1CCCC1`, the “activity change, negative = decrease” value is -21.9%.

`O=C(O)Cc1c[nH]c2ccc(O)cc12`: the “activity change, negative = decrease” value was 9.32%.

As to `Nc1nc2c(cnn2CCc2ccccc2)c2nc(-c3ccco3)nn12`, the “activity change, negative = decrease” value is -6%.

In the case of `OCC1NCC(O)C(O)C1O` (stereo not given), the “activity change, negative = decrease” value was 11.2%.

`NS(=O)(=O)c1cccc2c1c([N+](=O)[O-])cc1nc(O)c(O)nc12`: the “activity change, negative = decrease” value was 4.18%.

As for `O=C(O)C1CCNCC1`, the “activity change, negative = decrease” value is 13%.

On to `NC(=O)CC[C@H](N)C(=O)O`, for which the “activity change, negative = decrease” value is 17.9%.

For `O=C1Nc2ccc(I)cc2/C1=C/c1cc(Br)c(O)c(Br)c1`, the “activity change, negative = decrease” value is -3.34%.

In the case of `C[C@@H](NCCc1ccc(O)cc1)[C@@H](O)c1ccc(O)cc1`, the “activity change, negative = decrease” value is 25.5%.

Take `NCCCCN`: the “activity change, negative = decrease” value is -1.59%.

On to `N[C@@H](CCCC(=O)O)C(=O)O`, for which the “activity change, negative = decrease” value is 11.2%.

Take `CCCCCCCCCCCCCCSCC(=O)O`: the “activity change, negative = decrease” value is 3.34%.

As for `NOCC(=O)O`, the “activity change, negative = decrease” value was -8.39%.

Turning to `[Li+]`, the “activity change, negative = decrease” value was 12.6%.

As to `CC1CNCCN1S(=O)(=O)c1cccc2cnccc12` (stereo not given), the Potency is 8.2 µM (active).

As for `O=c1[nH]c2cc(Cl)ccc2c(O)c1-c1ccc(Oc2ccccc2)cc1`, the “activity change, negative = decrease” value is -6.13%.

On to `Cn1c(=O)c2[nH]c(-c3ccc(S(=O)(=O)O)cc3)nc2n(C)c1=O`, for which the “activity change, negative = decrease” value is -1.28%.

On to `C=CC1(C)CC(=O)C2(O)C(C)(O1)C(OC(C)=O)C(O)C1C(C)(C)CCC(O)C12C` (stereo not given), for which the “activity change, negative = decrease” value was 4.24%.

For the compound `COc1cc(C(O)CO)ccc1O` (stereo not given), the “activity change, negative = decrease” value was 15.8%.

In the case of `CC(=O)NCCc1c[nH]c2ccc(O)cc12`, the “activity change, negative = decrease” value was -4.01%.

Consider `CN(CC[C@@H](Oc1ccc(C(F)(F)F)cc1)c1ccccc1)CC(=O)O`, for which the “activity change, negative = decrease” value is -0.0611%.

Consider `COc1cc(/C=C(\C#N)C(=O)c2ccc(O)c(O)c2)cc(I)c1O`, for which the “activity change, negative = decrease” value was 7.13%.

Regarding `CC[N+](CC)(CC)CC(=O)Nc1c(C)cccc1C`, the “activity change, negative = decrease” value was -8.72%.

Turning to `COCc1nc2c([nH]1)c(=O)n(C)c(=O)n2CC(C)C`, the “activity change, negative = decrease” value is 3.37%.

In the case of `CCN(CC)CCOC(=O)c1cc(Cl)c(N)cc1OC`, the “activity change, negative = decrease” value is 16%.

`O=c1ccc2c(OCCCCc3ccccc3)c3ccoc3cc2o1`: the “activity change, negative = decrease” value was -23.5%.

As to `CC(C)NCC(O)COc1ccc(CC(N)=O)cc1` (stereo not given), the “activity change, negative = decrease” value was 17.2%.

As for `CCCn1c(=O)c2[nH]c(-c3ccc(S(=O)(=O)O)cc3)nc2n(CCC)c1=O`, the “activity change, negative = decrease” value is 1.2%.

Regarding `NC1CONC1=O` (stereo not given), the “activity change, negative = decrease” value was -11.7%.

Regarding `CC1C(=O)N(C)C(=O)c2nc[nH]c21` (stereo not given), the “activity change, negative = decrease” value was -1.57%.

Turning to `CCCCCC(O)CCCC(=O)O` (stereo not given), the “activity change, negative = decrease” value was 0.973%.

As for `N[C@@H](Cc1c[nH]c2ccccc12)C(=O)O`, the “activity change, negative = decrease” value is 21%.
